A selection: hits, their analogues and other compounds. The true share with any hit is near 3.5%.
BoNT F protease: BoNT/F light chain protease inhibitors, primary screen, biochemical, flow cytometry, MLPCN library; AID 588497, 2011; Multiplex microsphere protease cleavage assay; actives 0.22% (n = 360,000); inhibition, % at 10 µM; in the data active = inhibition above about 35%, passing the limit was not always enough; inconclusive = no clear call, values can overlap the other calls
Anthrax LF inh2: Bacillus anthracis LF protease inhibitors, primary screen, biochemical, multiplex microsphere, MLPCN library; multiplex microsphere protease cleavage assay; Lethal factor (Bacillus anthracis), P15917; AID 588501, 2011; actives 0.12% (n = 360,000); inhibition, % at 10 µM
Bead autofluor: flagged as autofluorescent in microsphere protease counterscreen; compound autofluorescence counterscreen, microsphere flow cytometry; hits give high values; fluorescence intensity (no concentration beside the values); actives 3.1% (n = 360,000); AID 624483; in the data active = fluorescence intensity above about 16000; inconclusive = no clear call, values can overlap the other calls
BoNT-A LC inh2: BoNT/A light chain protease inhibitors, primary screen, biochemical, flow cytometry, MLPCN library | Botulinum neurotoxin type A light chain protease (Clostridium botulinum A str. ATCC 3502) | multiplex microsphere protease substrate cleavage | inhibition, % at 10 µM | actives 0.17% (n = 360,000) | AID 588499, 2011
Vc quorum ag: inducers of Vibrio cholerae quorum light production without autoinducers, primary screen, BH1578 luxS cqsA deficient, single point | V. cholerae BH1578 lux reporter, luminescence, 6 h | actives 0.16% (n = 350,000) | activation, % at 18.7 µM; in the data active = activation mostly above about 9.7%, no sharp cut-off; inconclusive = no clear call, values can overlap the other calls; inactive = mostly below about 3.7%
Large screens that a line does not name were inactive. Cut-off read from the data, not from the text of the source, unless noted: active = inhibition above about 30%; inconclusive = no clear call, values can overlap the other calls; inactive = below that.

COc1ccc(N/C=C(\C#N)c2nc3ccccc3n2C)c(OC)c1	Bead autofluor 18044
CCc1ccc(Nc2n[n+](-c3ccccc3)c(-c3ccc(N(CC)CC)cc3)s2)cc1	Bead autofluor 19557
Cc1ccc(C)c(Nc2cc(C)nc(-c3ccccc3O)n2)c1	none
CC1C(=O)Nc2ccc(S(=O)(=O)N3CCCCCC3)cc21 (configuration not stated)	none
Cc1ccc(NC(=O)c2ccc(C(=O)c3ccccc3)cc2)nc1	Bead autofluor inconclusive
CCCCc1nc2ccccc2c(=O)n1-c1ccccc1[N+](=O)[O-]	Bead autofluor inconclusive
CC(N=Cc1cccc(O)c1O)c1ccccc1 (configuration not stated)	Bead autofluor 22938
COc1ccc(Nc2nc(N)nc(CN3CCOCC3)n2)cc1	none
Cc1cc(C(=O)N2CCN(c3ncccn3)CC2)sc1-c1ccccc1	Bead autofluor 24354, BoNT-A LC inh2 inconclusive
N#Cc1ccc(NC(=O)COC(=O)CCc2nc3ccccc3c(=O)[nH]2)cc1	Bead autofluor 26617
Cc1ccc(C)c(N2CCN(C(c3ccccc3)c3nnnn3C(C)(C)C)CC2)c1 (configuration not stated)	none (no result: Vc quorum ag)
CCOC(=O)CSc1nnc(NC(=O)CN2CCCCC2)s1	none
CSc1nc(N)nc(SCC(=O)CC(=O)OC(C)C)c1C#N	Bead autofluor 20850, BoNT-A LC inh2 inconclusive
CCOC(=O)/C=C1\SCC(=O)N1CC(=O)NC(C)c1ccc(F)cc1 (configuration not stated)	none
CCOC(=O)c1sc(NC(=O)CN(CC(C)C)CC(C)C)c(C(=O)OCC)c1C	Bead autofluor 22136
COc1cccc(CCC(=O)N(C)C2CCCN(Cc3ccccc3F)C2)c1 (configuration not stated)	BoNT F protease 36.0
CCC1CCCCN1C(=O)c1ccc([N+](=O)[O-])o1 (configuration not stated)	none
Cc1csc(NC(=O)CCCSc2nc3ccccc3s2)n1	Bead autofluor 21652
Cc1ncoc1C(=O)Nc1ccccc1-c1ccccc1	Bead autofluor 23728
FC(F)(F)c1ccccc1/C=N/n1c(COc2ccccc2)n[nH]c1=S	BoNT F protease inconclusive
CC(=O)c1ccc(NC(=O)COC(=O)CCC2CCCC2)cc1	none
Nc1nnc(SCC(=O)N2CCN(c3cccc(Cl)c3)CC2)n1-c1ccccc1	Bead autofluor 23616
CCOC(=O)C1=C(C)N(CCC(=O)O)C(=O)NC1c1ccccc1Cl (configuration not stated)	none
Cc1nc(N2CCC(C(N)=O)CC2)c2nnn(Cc3ccccc3)c2n1	Bead autofluor 21409
COC(=O)c1csc2c(C(F)(F)F)cc(N3CCN(C(=O)Nc4ccccc4)CC3)nc12	none
COc1cc2[nH]c(=S)n(C3CCCC3)c(=O)c2cc1OC	Bead autofluor 23713
C=CCc1cccc2ccc(=O)oc12	BoNT F protease 37
CCCn1c(SCC(=O)Nc2ccccc2N2CCCCC2)nc2c1c(=O)n(C)c(=O)n2C	none
CCCOc1ccc(C(=O)NC(C)C(=O)O)cc1 (configuration not stated)	Bead autofluor 21313
CCn1c(SCc2nc3ccccc3[nH]2)nnc1-c1cccs1	Bead autofluor 21099, BoNT-A LC inh2 inconclusive
O=C(NCCc1ccccc1F)C1CCCN1S(=O)(=O)c1ccc2ccccc2c1 (configuration not stated)	Bead autofluor 20558
CCOC(=O)c1ccc(-c2ccc(/C=C(\C#N)C(=O)NCC3CCCO3)o2)cc1 (configuration not stated)	Bead autofluor 22009
